This passage reports composite z-score results from PubChem BioAssay.

The structures appear in SMILES notation.

For the experiment, the target named is Streptavidin (Streptomyces avidinii) (UniProt P22629). Kind of experiment: compounds binding control protein streptavidin – biophysical, small-molecule microarray, 635/667 nm fluorescence, artefact control for SMM compound annotation, primary screen (AID 1147).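 Further: signal reflects streptavidin binding to arrayed compounds as a control protein.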 The settings on record: higher = more signal.
Chain of Streptavidin (Streptomyces avidinii) (P22629 whole entry, looked up): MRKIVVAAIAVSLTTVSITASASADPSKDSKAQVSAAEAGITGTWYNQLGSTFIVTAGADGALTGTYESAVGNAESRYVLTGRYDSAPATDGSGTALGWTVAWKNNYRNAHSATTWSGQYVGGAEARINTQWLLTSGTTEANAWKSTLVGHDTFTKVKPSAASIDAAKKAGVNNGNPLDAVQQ
The compound `CCOC(=O)CCN1C(=O)[C@H]2[C@H]3[C@H](O)[C@H](O)CC(=NOCC=C(C)CCC=C(C)C)[C@H]3CC[C@H]2C1=O` registered a composite z-score of 0.344.
The result for `CCOC(=O)[C@H](Cc1ccccc1)NC(=O)CCC1CC(OC(=O)NCc2cccc3ccccc23)CC2(CCCC(COC(=O)NCCOc3ccccc3)O2)O1` (stereo partly specified) reads 0.419; that for `CCOC(=O)[C@H](CC(C)C)NC(=O)CCC1CC(OC(=O)NCCc2ccc(F)cc2)CC2(CCCC(COC(=O)NCCCN3CCCC3=O)O2)O1` (stereo partly specified), 0.484.
The result for `CC(=O)OC[C@H]1O[C@H](CC=NOC(C)CN2CCCCc3nc(C)c(C)cc32)C=C[C@@H]1OC(C)=O` (stereo partly specified) reads 1.87; that for `C#CCCCON=C1[C@H]2CCn3c(=O)n([C@@H](CC)c4ccccc4)c(=O)n3[C@H]2[C@H](O)[C@@H]2O[C@H]12`, 0.017; that for `CO[C@H]1C[C@@H]2C[C@H](O)CC(CC(=O)O[C@@H](C=CCC(C)C)C[C@@H]3CC[C@H](C)[C@@H](C1)O3)O2`, 0.645.
To `C=CC[C@@H]1C=C[C@H](ON=C[C@@H](NS(=O)(=O)c2ccc(C)cc2)[C@H](C)C=CCC(=O)OC)[C@@H](CO)O1` belongs -0.407.
In turn, `CO[C@H]1COC(=O)CCC[C@H](C)[C@@H](OC)COC(=O)CC=C[C@@H]1C` returned a composite z-score of -0.256.
To `O=C(NN=C1C[C@@H](O)[C@@H](O)[C@@H]2[C@@H]3C(=O)N(Cc4ccccc4)C(=O)[C@@H]3CC[C@H]12)OCc1ccccc1` belongs -0.0198; to `CCOC(=O)[C@H](CC(C)C)NC(=O)CCC1CC(OC(=O)NCCc2ccc(F)cc2)CC2(CCCC(COC(=O)NCc3cccc4ccccc34)O2)O1` (stereo partly specified), 1.57.
The result for `CCN1C(=O)[C@H]2[C@H]3[C@H](O)[C@H](O)CC(=NOCC(C)C)[C@H]3CC[C@H]2C1=O` reads 0.342; that for `COC(OC)[C@@H](C)[C@H](OC)[C@@H](C)[C@H](OC)c1ccccc1`, -0.211.
The result for `COC(=O)[C@H](C)NC(=O)CCC1CC(OC(=O)NCc2ccc3c(c2)OCO3)CC2(CCCC(COC(=O)NCc3ccccc3)O2)O1` (stereo partly specified) reads 0.115.
In turn, `CO[C@@H](C1CCCCC1)[C@@H](C)[C@H](OCc1cccc(Br)c1)[C@@H](C)CO` registered a composite z-score of -0.0731.
The result for `CC(C)CON=C1[C@H]2CCn3c(=O)n(C)c(=O)n3[C@H]2[C@H](O)[C@@H]2O[C@H]12` reads 0.212; that for `C[C@]12CCC3c4ccc(OCC5CO5)cc4CCC3C1CC[C@@H]2O` (stereo partly specified), 0.699.
In turn, `CO[C@@H]1C=CCC(=O)N[C@@H](C)C(=O)OC[C@@H](OC)[C@H](C)C=CCC(=O)OC[C@H]1C` registered a composite z-score of -0.477.
In the case of `OC[C@H]1O[C@H](C#Cc2ccccc2)C=C[C@@H]1O`, the composite z-score stood at 0.431.
As to `CC(C)[C@@H](OCc1ccccc1)[C@H](C)C=NO[C@H](C)c1cn([C@@H]2COC[C@H]2O)nn1`, the composite z-score was determined as 0.0286.
To `CN1CCc2nc(-c3ccccc3)c(-c3ccccc3)cc2C1` belongs 0.0666; to `O=C1[C@H]2[C@H]3[C@H](O)[C@H](O)CC(=NOC[C@@H](O)COCc4ccco4)[C@@H]3CC[C@H]2C(=O)N1Cc1ccc2c(c1)OCO2`, -0.436; to `CCOC(=O)[C@H](CC(C)C)NC(=O)CCC1CC(OC(=O)NCc2ccc3c(c2)OCO3)CC2(CCCC(COC(=O)NCCc3ccccc3OC)O2)O1` (stereo partly specified), 0.512.
The result for `C[C@@H]1CC[C@H]2C(=O)OC(CN3C(=O)c4ccccc4C3=O)CN2[C@H]1c1ccc(Br)cc1` (stereo partly specified) reads 0.942.
To `O=C1C=C[C@@H](O)[C@@H]2[C@@H]3C(=O)N(Cc4ccc5c(c4)OCO5)C(=O)[C@@H]3CC[C@@H]12` belongs 0.283; to `COC(=O)[C@H](C)NC(=O)CCC1CC(OC(=O)NCc2cccc3ccccc23)CC2(CCCC(COC(=O)NCCCN3CCCC3=O)O2)O1` (stereo partly specified), 0.865; to `CO[C@@H]1COC(=O)[C@H](COCc2ccccc2)NC(=O)CC=C[C@@H](C)[C@H](OC)COC(=O)[C@@H](C)NC(=O)CC=C[C@H]1C`, -0.801.
In the case of `CON=C(C)CCN1CCCCc2nc(C)c(C)cc21`, the composite z-score was -0.0284.
The result for `C#CCCCON=C1[C@H]2CCn3c(=O)n(Cc4cc5c(cc4Cl)OCO5)c(=O)n3[C@H]2[C@H](O)[C@@H]2O[C@H]12` reads 0.23.
The result for `C[C@H]1CC[C@H]2C(=O)N[C@H](Cc3ccccc3)C(=O)N2[C@@H]1c1ccccc1` reads 0.119.
To `CC(CCN1CCc2nc(-c3ccccc3)c(-c3ccccc3)cc2C1)=NO[C@H](C)c1cn([C@H](CO)Cc2ccccc2)nn1` belongs 0.545.
`C#CCCCON=C1C[C@@H](O)[C@@H](O)[C@@H]2[C@@H]3C(=O)N(C[C@@H]4CCCO4)C(=O)[C@@H]3CC[C@@H]12` gave a composite z-score of 0.269.
In turn, `CCOC(=O)[C@H](CC(C)C)NC(=O)CCC1CC(OC(=O)NCc2ccc3c(c2)OCO3)CC2(CCCC(COC(=O)NCCOC)O2)O1` (stereo partly specified) had a composite z-score of 0.0301.
Compound `COc1ccc(OC[C@@H](CO)OC)cc1` registered a composite z-score of 0.495.
The result for `COC(=O)[C@@H]1CC[C@H](C)[C@@H](c2ccc(C)cc2)N1C(=O)c1ccc(C=NOC[C@@H](O)[C@H]2O[C@@H]3OC(C)(C)O[C@@H]3[C@H]2O)cc1` reads 0.54.
As to `CC(=O)OC[C@H]1O[C@H](CC=NO[C@@H](C)c2cn([C@H](CO)Cc3ccccc3)nn2)C=C[C@@H]1OC(C)=O`, the composite z-score was 0.777.
The result for `COC(=O)[C@H](C)NC(=O)CCC1CC(OC(=O)NCc2ccc3c(c2)OCO3)CC2(CCCC(COC(=O)NCCC(C)C)O2)O1` (stereo partly specified) reads 0.232.
